# Bioassay records: PubChem BioAssay, National Center for Advancing Translational Sciences (NCATS)
# a7 integrin act: integrin-mediated muscular dystrophy alleviation activation | alpha7betagal myoblasts, beta-gal FDG fluorescence, 48 h | Potency, µM (highest dose often 38.3 µM), most hits filed as activators | 0.064% of 350,000 active | AID 624291; active = well fitted activation curve with a large enough effect; inconclusive = small, poorly fitted or top-dose-only effect; inactive = no such curve, though single readings can be large or run the other way; also: nearly all actives have a fitted effect of over 60% in size
#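 alpha7betagal+/- myoblasts (passage 13, 250/well) treated 48 h at 37C with compounds at 1:260 dilution of DMSO stock. Lysed, then beta-galactosidase activity read as FDG fluorescence (ex 480/em 540) after 30 min, with pre-read for autofluorescence.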
# D3 antag: antagonists of human D3 dopamine receptor; AID 652054; max response, negative = inhibition, %; D3R cells, DiscoveRx beta-arrestin luminescence, antagonist mode; active compounds read low; 2.5% of 360,000 active; in the data active = max response below about -50%; inconclusive = no clear call, values can overlap the other calls
# Target sequence (P35462 whole entry, looked up): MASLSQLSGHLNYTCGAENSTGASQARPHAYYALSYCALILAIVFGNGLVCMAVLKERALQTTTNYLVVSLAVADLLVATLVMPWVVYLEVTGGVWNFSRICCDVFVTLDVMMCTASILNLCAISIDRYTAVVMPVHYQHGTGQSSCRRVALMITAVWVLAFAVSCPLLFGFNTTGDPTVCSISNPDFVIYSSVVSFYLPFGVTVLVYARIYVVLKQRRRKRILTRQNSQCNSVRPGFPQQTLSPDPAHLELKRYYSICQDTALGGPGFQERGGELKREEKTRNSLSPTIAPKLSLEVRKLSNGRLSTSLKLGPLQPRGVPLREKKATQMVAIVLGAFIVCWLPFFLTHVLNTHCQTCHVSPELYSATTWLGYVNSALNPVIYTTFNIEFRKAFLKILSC
#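 Cells expressing the human receptor were seeded at 1500 cells/well, incubated overnight at 37 degrees C in 5% CO2, then exposed to library compounds with dopamine controls for 90 minutes at 37 degrees C before luminescent detection.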
# D3 ag: agonists of human D3 dopamine receptor | max activation, % | 0.58% of 410,000 active | AID 652048 | P35462 | D3R DiscoveRx beta-arrestin cells, luminescence, 90 min; in the data active = max activation above about 30%
#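 Agonist-mode cell screen: cells plated at 1500/well and incubated overnight at 37 °C, then exposed to library compounds for 90 min at 37 °C. Detection reagent was added for 30–60 min at room temperature, and luminescence was read.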
# A number is an active result; n = inactive; u = inconclusive; x = not tested or not shown; ! = repeats disagree; [ ] = another dose, or the depositor's remark. Rows were chosen to be rich in hits. Some 2.9% of all compounds tested hit in one or more screens of this group.
SMILES,a7 integrin act,D3 antag,D3 ag
CCOC(=O)C1CCN(CC(=O)N2CCc3ccccc32)CC1,n,-74,n
CC(=O)c1cccc(N(C(=O)c2ccco2)C(C(=O)NC2CCCC2)c2cccs2)c1 (stereo not given),n,n,n
Cc1ccccc1C(=O)c1cccn1CC(=O)NCCCN1CCc2ccccc2C1,n,-50.8,n
NC(=O)c1ccsc1NC(=O)CCc1ccccc1,n,n,n
COc1ccc(OC)c(NC(=S)Nc2ccccc2)c1,n,n,n
CCOCc1c(C(=O)N2CCN(CCOc3ccc(Cl)cc3)CC2)oc2ccccc12,n,n,108.0
O=C1Nc2ccc(F)cc2C12Nc1ccccc1-c1nnc(SCc3ccccc3F)nc1O2 (stereo not given),n,-51.2,n
CCCn1c(=O)[nH]c(=O)c2c(C(=O)OCC)cc(-c3cccs3)nc21,n,n,n
COCc1c(C(=O)N/N=C(/C)c2ccccc2)nnn1-c1nonc1N,n,n,n
CCOC(=O)C1CCCN(C(=O)c2cnn3c(C(F)(F)F)cc(-c4ccccc4)nc23)C1 (stereo not given),n,n,n
O=C(COC(=O)C1CC2C=CC1C2)Nc1cccc(S(=O)(=O)N2CCCCCC2)c1 (stereo not given),n,n,n
Cc1ccc(NC(=O)N2CCCC2c2cccs2)cc1 (stereo not given),n,n,n
CC(C)CC(C(=O)O)N1C(=O)C2C3c4ccccc4C(c4ccccc43)[C@@H]2C1=O (stereo not given in full),n,n,n
COc1ccccc1NS(=O)(=O)c1cc(C(=O)NCC(c2cccs2)N2CCOCC2)ccc1C (stereo not given),n,n,n
COC(=O)C(C(C)=O)C1=C/C(=N\S(=O)(=O)c2ccc(C)cc2)c2ccccc2C1=O (stereo not given),n,n,n
O=[N+]([O-])c1cccc(S(=O)(=O)N2CCN(S(=O)(=O)N3CCOCC3)CC2)c1,10µM,n,n
C/C(=N\NC(=O)c1ccc(Cl)c(Cl)c1)c1ccccn1,n,u,n
Cc1nc(N)sc1-c1csc(Nc2ccccc2)n1,n,-56,n
CCOC(=O)c1c(-c2ccc(C)s2)csc1NC(=O)c1cccs1,n,n,n
Cc1ccc(C)c(SCC(=O)NNC(=O)c2ccccc2)c1,n,n,n
CC(=O)Nc1ccc(NC(=O)c2ccccc2S(=O)(=O)c2ccc([N+](=O)[O-])cc2)cc1,n,n,n
COc1ccc(S(=O)(=O)N2CCCCC2)cc1NC(=O)c1cccnc1SC,n,n,n
Cc1ccccc1Nc1c(-c2ccccn2)nc2ccccn12,n,u,n
c1ccc2c(c1)OC(CCCN1CCCCC1)c1ccccc1S2 (stereo not given),n,n,n
O=S(=O)(c1ccccc1)N(Cc1nc(-c2ccccc2)no1)C1CCCCC1,n,-53,n
SMILES,a7 integrin act,D3 antag,D3 ag
CN(C)c1ccc(N=Cc2nc(-c3ccccc3)oc2OC(=O)c2ccccc2)cc1,n,n,n
CC1(C(=O)NS(=O)(=O)c2ccccc2Cl)CCN1C(=O)Cc1ccccc1Cl (stereo not given),x,n,n
CC1(C)c2ccccc2N2CC(=O)N[C@@]21/C=C/C=C/c1ccccc1,n,n,n
O=[N+]([O-])/C(=C\Nc1ccccc1)S(=O)(=O)c1ccccc1,n,n,n
Cc1ccc2c(c1)C(C)CC(C)(C)N2C(=O)CN1CCN(C)CC1 (stereo not given),n,-93.1,n
CCN1CCN(CCNC(=O)c2ccc3nc(-c4cccc(C)c4)c(-c4cccc(C)c4)nc3c2)CC1,n,n,n
Cn1c(N)c(C(=O)COC(=O)/C=C/c2ccc(Cl)cc2Cl)c(=O)n(C)c1=O,n,n,n
COc1cc(OC)cc(C(=O)Nc2ccc3oc(-c4ccc(Cl)cc4)nc3c2)c1,x,x,n
O=C(NCc1ccccc1CN1CCCC1)c1ccc(S(=O)(=O)Nc2ccccc2)cc1,n,-59,n
CSc1ccc(CN(C)CC(=O)Nc2ccc(C)cc2Br)cc1,n,-56,n
CCN1CCN(Cc2ccc(NC(=O)c3cc(NC(=O)C(=O)c4c[nH]c5ccccc45)cc(OC)c3)cc2C(F)(F)F)CC1,n,-53.6,n
COc1ccc(C2/C(=C(/O)c3ccccc3)C(=O)C(=O)N2CCN2CCOCC2)c(OC)c1 (stereo not given),n,-56.5,n
CCCS(=O)(=O)c1nc(S(=O)(=O)c2ccc(C)cc2)c(N2CCN(CCO)CC2)s1,u,-91,n
COc1ccc(C(NC(=O)C2CCN(CCOc3ccc(F)cc3)CC2)c2cccs2)cc1 (stereo not given),x,-68,n
CCCCn1c(N)c(N(CC)C(=O)c2cnc(C)cn2)c(=O)[nH]c1=O,n,n,n
O=C(CN1CCN(Cc2ccccc2)CC1)c1ccc(Br)cc1,n,-62,n
CC(C)(C)C1=NN=C2c3ccccc3C(=O)C21 (stereo not given),n,n,n
CCN(CC)S(=O)(=O)c1cccc(C(=O)Oc2cccnc2)c1,n,-53,n
COc1ccc(OC)c(NC(=O)CCN2CCCCC2)c1,n,n,n
Cc1nc2ccccc2c(=O)n1CCCN1CCOCC1,n,n,n
O=C(OCc1ccccc1)c1ccccc1O,n,n,n
CCCOc1ccc(NC(=O)C2CC(=O)N/C(=N/N=C(\C)CCc3ccc4c(c3)OCO4)S2)cc1 (stereo not given),n,n,n
CC(SCc1ccccc1)C(=O)Nc1ccccc1F (stereo not given),n,n,n
CC(NC(=O)C(C)N1CCN(Cc2ccccc2)CC1)c1ccccc1 (stereo not given),n,n,n
O=C(Nc1cccnc1)c1ccc2ccccc2c1O,n,n,n
SMILES,a7 integrin act,D3 antag,D3 ag
COc1ccc(CNC(=O)c2ccc3c(c2)N(Cc2ccc(C)cc2)CCS3)cc1,x,x,n
O=C1NC(c2ccccc2)C(C(=O)c2cccs2)=C1O (stereo not given),n,-58,n
Cc1ccc(NS(=O)(=O)c2cc(C(=O)OCC(=O)NCC3CCCO3)ccc2C)cc1 (stereo not given),n,n,n
N#Cc1ccc(OCCN2CCc3ccccc3C2)cc1,n,-79,n
O=C(NCCc1c[nH]c2ccccc12)C(=O)NCC(c1ccco1)N1CCN(c2ccc(F)cc2)CC1 (stereo not given),n,n,n
CCc1nonc1NC(=O)c1oc2cc(Br)ccc2c1C,n,n,n
Cc1ccc2cc(CN(CCc3ccccc3)C(=S)NCCCN(C)C)c(=O)[nH]c2c1,n,u,n
O=C1NC(=S)NC1=Cc1ccc(O)cc1,n,n,n
Clc1ccc(-c2nnc(-c3ccco3)o2)cc1,n,n,n
C=CCN1C(=O)/C(=C\C=C2\N(C)c3ccccc3C2(C)C)SC1=S,n,n,n
CC1=CC(=O)C2(C)C(C)=C(C)C12C (stereo not given),n,n,n
CC(C)(SC(=S)N1CCCCCC1)C(=O)O,n,n,n
CN(C)CCCN(C(=O)CCSc1ccccc1)c1nc2cc3c(cc2s1)OCO3,n,-50.4,n
Cc1cccc(S(=O)(=O)N(C)C[C@H]2OCc3cn(nn3)CCCC(=O)N([C@H](C)CO)C[C@@H]2C)c1,n,n,n
